“And” between values parts separate entries of the source, which are not always exact repeats. Equal entries are not always repeated. Among all 220,000 compounds or so, about 920 (0.42%) were called active. This excerpt belongs to a sample that is enriched for actives. A number with no mark means an inactive call. Cut-off read from the data, not from the text of the source: active = inhibition above about 15%; inactive = the rest.

Our source for the inhibition values is PubChem BioAssay AID1481 (The Scripps Research Institute Molecular Screening Center, 2009).

The target of the experiment is Transitional endoplasmic reticulum ATPase (Homo sapiens) (UniProt P55072). As to the kind of experiment: inhibitors of human p97 ATPase, primary screen, biochemical (AID 1481).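 Note: 0% = DMSO vehicle and 100% = wells lacking enzyme.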 To be noted: recombinant p97 ATPase, Kinase-Glo ATP luminescence, 3 h; at 8 µM; stronger effect = higher value.
Sequence of Transitional endoplasmic reticulum ATPase (Homo sapiens) (P55072 whole entry, looked up): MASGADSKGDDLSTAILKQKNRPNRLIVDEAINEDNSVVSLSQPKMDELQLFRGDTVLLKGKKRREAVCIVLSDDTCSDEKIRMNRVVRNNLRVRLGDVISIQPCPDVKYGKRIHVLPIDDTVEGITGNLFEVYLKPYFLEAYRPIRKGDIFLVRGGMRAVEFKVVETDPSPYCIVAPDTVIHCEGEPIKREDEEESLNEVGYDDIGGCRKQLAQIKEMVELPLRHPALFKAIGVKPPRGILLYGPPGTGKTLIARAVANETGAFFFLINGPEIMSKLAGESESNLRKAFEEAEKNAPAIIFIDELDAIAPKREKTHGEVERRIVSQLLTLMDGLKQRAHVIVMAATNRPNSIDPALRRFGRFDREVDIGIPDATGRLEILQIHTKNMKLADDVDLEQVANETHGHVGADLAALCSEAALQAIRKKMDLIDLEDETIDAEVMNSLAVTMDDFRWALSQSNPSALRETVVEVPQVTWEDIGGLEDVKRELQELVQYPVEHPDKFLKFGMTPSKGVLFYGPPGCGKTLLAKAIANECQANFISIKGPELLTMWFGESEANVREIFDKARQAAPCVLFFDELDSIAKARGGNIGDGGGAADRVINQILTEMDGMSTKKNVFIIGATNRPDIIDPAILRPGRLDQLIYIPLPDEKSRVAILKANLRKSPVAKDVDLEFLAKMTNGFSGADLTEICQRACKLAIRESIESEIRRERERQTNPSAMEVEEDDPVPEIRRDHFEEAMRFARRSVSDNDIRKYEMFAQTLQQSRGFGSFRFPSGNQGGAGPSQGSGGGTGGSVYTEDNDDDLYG
Take `CN1CCN(c2ccc(S(=O)(=O)N3CCOCC3)cc2NC(=O)CCc2ccccc2)CC1`: the inhibition is 4%.
Turning to `CC(C(=O)O)n1cnc2sc3c(c2c1=O)CCCC3` (centres undefined), the inhibition was 19.5% (active).
Then `CC(=O)c1cc(C#N)c(N2CCCCC2)nc1C`, with -1.2%.
Take `COc1ccccc1N1CCN(C(=O)C(=O)N/N=C/c2ccccc2F)CC1`: the inhibition is 0.1%.
For the compound `COC(=O)Cn1nc(-c2ccccc2)c2cc(Cl)ccc21`, the inhibition is -5.36%.
Regarding `CCC(C)NC(=O)CSC1=Nc2ccccc2C2=NC(CCC(=O)NCc3ccco3)C(=O)N12` (centres undefined), the inhibition is 18.7% (active).
Then `C=CCn1c(SCc2csc(C)n2)nc2scc(-c3ccc(C)o3)c2c1=O`, with 3.29%; and `Cc1ccc(NC(=O)NC2CCCCC2)cc1S(=O)(=O)N1CCOCC1`, with 1.18%.
The value for `COc1ccccc1NC(=O)c1cc(Cl)nc2ccccc12` was 5.78%; that for `COc1ccccc1C(=O)Nc1nc2nc(-c3ccccc3)cc(=O)n2[nH]1` was 14.8% (active).
The value for `Cc1ccccc1-n1c(C)cc(/C=C2\NC(=O)NC2=O)c1C` was -1.59%; that for `O=C(/C=C/Nc1ccc(S(=O)(=O)Nc2cnc3ccccc3n2)cc1)c1cccnc1` was 1.02%.
As for `N#Cc1c(-c2ccc(F)cc2)nc(-c2ccccc2)[nH]c1=O`, the inhibition is 1.67%.
Regarding `O=C(NCCc1ccccc1)Oc1ccc(Cl)cc1`, the inhibition was -1.73%.
Regarding `CCN(c1ccccc1)S(=O)(=O)c1ccc(N)cc1`, the inhibition is 21.5% (active).
Turning to `CC(Oc1ccccc1F)C(=O)NN` (centres undefined), the inhibition is -4.14%.
Take `CCN1C(=O)/C(=c2\s/c(=C3\Sc4ccccc4N3C)c(=O)n2C)N(C)C1=S`: the inhibition is 2.09%.
For `CCCCN1C(=O)/C(=C(/C#N)C(N)=O)c2ccccc21`, the inhibition was 1.92%.
Then `Cc1nc(-c2ccccc2)sc1-c1nnc(C2CC2)o1`, with -11.7%; and `Brc1ccc(-c2csc(N/N=C/c3cccnc3)n2)cc1`, with 0.38%.
The value for `COc1ccc(NC(=O)/C(Cl)=C(/Cl)S(=O)Cc2ccc(C)cc2)cn1` (centres undefined) was 10.7%.
Regarding `O=C1N(c2ccc(Cl)cc2)C(c2ccc(Cl)cc2)N2CCCN12` (centres undefined), the inhibition was 4.79%.
As to `O=C(NNC(=S)Nc1ccccc1)c1cccc(S(=O)(=O)N2CCOCC2)c1`, the inhibition was 15.6% (active).
Then `O=C(CSC1=Nc2ccccc2C2=NC(CC(=O)NCc3ccco3)C(=O)N12)NCc1ccco1` (centres undefined), with 2.33%.
The value for `S=C(Cc1ccc(Cl)cc1)N1CCOCC1` was -3.61%; that for `CCN(c1ccccc1)S(=O)(=O)c1ccc(NC(=O)C(C)(C)C)cc1` was 0.99%; that for `Oc1c(C=Nc2cccc3nsnc23)ccc2ccccc12` was 40.4% (active).
Consider `COc1cccc(NC(=S)NCc2ccco2)c1`, for which the inhibition was 3.44%.
Then `O=C(c1nnc(-c2ccc(Cl)cc2)o1)C1CCCC1`, with -6.78%; and `Cc1cc(NC(=O)CCC(=O)N(c2ccccc2)C(C(=O)NC2CCCC2)c2ccncc2)no1` (centres undefined), with 3.62%; and `Cc1no[n+]([O-])c1COc1ccccc1/C=C1\NC(=S)NC1=O`, with 36% (active).
Turning to `CN(C)c1ccc(/C=C/C(=O)c2ccc(O)cc2)cc1[N+](=O)[O-]`, the inhibition was 0.06%.
For the compound `Cn1c(=O)c2c(-c3cccc(Br)c3)c(C#N)c(N)nc2n(C)c1=O`, the inhibition was 0.09%.
The value for `NC(N)=N/N=C/c1ccc(OCc2ccc(Cl)cc2Cl)cc1` was 17.6% (active); that for `CC(NC(=S)Nc1ccc(S(N)(=O)=O)cc1)c1ccc2c(c1)OCO2` (centres undefined) was 0.42%; that for `O=C(NCCc1ccccn1)c1cccnc1Oc1ccc(Cl)cc1` was -3.2%.
The value for `CCOC(=O)c1cc2c(nc1NC(=S)Nc1ccccc1)CC(C)(CC)OC2` (centres undefined) was -6.73%; that for `O=C(c1ccc(OC2CCN(C(=O)c3cccnc3)CC2)cc1)N1CCCCCC1` was -2.04%; that for `Cc1ccc(C(C[N+](=O)[O-])c2c(C)cc3ccccn23)cc1` (centres undefined) was -4.06%.
Then `CN(C)C=NC(=O)c1cccn1-c1ncc(C(F)(F)F)cc1Cl`, with -5.69%; and `CC(=O)Nc1ccc(S(=O)(=O)Nc2ccc(-c3ccc4nnc(C)n4n3)cc2)cc1`, with 0.45%.
Regarding `CCOc1cc(/C=N/O)cc(Br)c1OC`, the inhibition is 7.25%.
Then `CC(CC(=O)Nc1ccccc1)n1ccnc1` (centres undefined), with -4.72%; and `N#CC1=C(N)Oc2[nH]c(=S)[nH]c(=O)c2C12C(=O)Nc1ccccc12` (centres undefined), with 20.7% (active); and `Cc1cc(C)n2nc(C(=O)NC(C)(C)C)nc2n1`, with -8.48%.
Then `CCC1(CC)NC(=O)N(CC(=O)OCC(=O)NC(=O)c2ccccc2)C1=O`, with -0.8%; and `CCOc1nc(OCC)nc(-n2cc(-c3ccccc3)nn2)n1`, with 24.2% (active); and `COC(=O)CNc1nc(Cl)nc(N2CCC(C)CC2)n1`, with -3.6%.
Then `Cn1c(SCC(=O)C(C)(C)C)nnc1-c1ccccn1`, with -4.36%; and `COc1cc(/C=C2/C(=O)NN(c3ccc(F)cc3)C2=O)cc([N+](=O)[O-])c1O`, with 6.04%.
Consider `Cc1cc(C)c2c(n1)nn1c(N3CCN(c4cccc(Cl)c4)CC3)cc(C)nc21`, for which the inhibition is -0.34%.
The value for `Nc1ccc2nc3c(=O)[nH]c(=S)[nH]c3nc2c1` was 39.2% (active); that for `Cc1ccc(NC2(C#N)C(=O)Nc3ccccc32)cc1` (centres undefined) was 2.18%; that for `COCCNc1nc2nonc2nc1N(C)Cc1ccc(C)cc1` was -0.9%.
The value for `Cc1ccc(Cn2c(SCC(=O)N/N=C/c3ccccc3OCC(=O)O)nc3ccccc32)cc1` was -13.9%.
Regarding `COc1ccc(/C=N/N=C2/C(=O)Nc3ccccc32)cc1O`, the inhibition was -3.95%.
The value for `CC(=O)Nc1ccc(CC#N)cc1` was 3.27%; that for `S=c1[nH]nc(-c2ccc(Cl)cc2)n1CC1CCCO1` (centres undefined) was -0.03%; that for `CC(C)CNC(=O)/C=C/C(=O)O` was 1.63% and 0.6%.
